test system: Plasmodium falciparum Sir2 (PF13_0152, Sir2A); assay: pfSir2 binders on small-molecule microarrays, primary screen, biochemical, small-molecule microarray, 635 nm fluorescence (AID 1098); conditions: small-molecule microarray binding, fluorescence 635 nm; higher = more signal;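 further: score merges spot fluorescence intensity with its signal-to-noise ratio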

First: [N-]=[N+]=Nc1ccccc1C[C@]1(C(=O)O)N=C(c2ccc(OCCCO)cc2)O[C@H]1c1ccccc1
Second: CN1C(=O)[C@@]2(Cc3ccccc3)N=C(c3ccc(OCCCO)cc3)O[C@H]2c2ccccc21
The composite z-score of the first is higher: 1.71 for the first, 0.318 for the second.

First: NC(=O)[C@@H]1[C@H]2C(=O)O[C@H](c3ccccc3)[C@H](c3ccccc3)N2[C@H](c2ccc(OCCO)cc2)[C@@]12C(=O)Nc1ccc(C#CCCO)cc12
Second: COc1cc2c(cc1OC)CN(C(=O)[C@@H]1[C@H]3C(=O)O[C@H](c4ccccc4)[C@H](c4ccccc4)N3[C@H](c3ccc(O)cc3)[C@@]13C(=O)Nc1ccc(C#CCCO)cc13)CC2
The composite z-score of the first is lower: 0.344 for the first, 0.552 for the second.

Compared with `Cc1ccc(S[C@]2(C(=O)NC(C)C)CC(=O)N(Cc3ccccc3Cl)[C@@H]2c2ccc(CO)cc2)cc1`, `C[C@]1(C(=O)O)c2ccccc2C(=O)N(Cc2ccc(OC(F)(F)F)cc2)[C@H]1c1ccc(CO)cc1` is lower in composite z-score: 1.23 for the first, 0.0634 for the second.

Going from `CC(C)=CCCC(C)=CC(O)C1C=CC2C(=O)N(c3ccccc3)C(=O)C2N1Nc1ccccc1F` (stereo not drawn) to `CCCCCCCCCCC(O)C1C=CC2C(=O)N(c3ccccc3)C(=O)C2N1Nc1ccccc1F` (stereo not drawn), the composite z-score falls from 1.33 to 0.565.

Compared with `COc1cc(NN2C(C(O)C3CCCCC3)C=CC3C(=O)N(C)C(=O)C32)cc(OC)c1OC` (stereo not drawn), `COc1cc(NN2C(C(O)c3cc(OC)c(OC)c(OC)c3)C=CC3C(=O)N(c4ccccc4)C(=O)C32)cc(OC)c1OC` (stereo not drawn) is lower in composite z-score: 1.04 for the first, 0.815 for the second.

Compared with `CC(C)C(CO)N1C(=O)[C@@H]2[C@H]3C(=O)OCC=C[C@H]3OC23C=CCN(C(C)(C)C)C(=O)[C@@H]13` (stereo partly drawn), `CC(C)[C@H]1NC(=O)[C@@]23C(=O)N[C@@H](Cc4ccccc4)C2[C@H](C)[C@@]2(C)O[C@H]2C3/C=C/CCC/C=C/CNC(=O)[C@H](Cc2ccccc2)NC1=O` (stereo partly drawn) is lower in composite z-score: 1.45 for the first, 1.39 for the second.

First: COC(=O)[C@@]1(Cc2ccc(OC)cc2)[C@H]2c3cc(C(=O)N4CCCC4)n(Cc4ccc(S(C)(=O)=O)cc4)c3C[C@H]2CN1C(=O)c1ccccc1
Second: COC(=O)[C@@]1(Cc2ccccc2)[C@H]2c3cc(C(=O)N4CCCC4)n(CCSCCO)c3C[C@H]2CN1C(=O)c1ccccc1
The composite z-score of the first is lower: 0.645 for the first, 0.809 for the second.

Compared with `CCCNC(=O)[C@@]1(Sc2ccc(C)cc2)CC(=O)N(C2CCCCC2)[C@@H]1c1ccc(CO)cc1I`, `CC(C)CNC(=O)[C@@]1(c2ccc([N+](=O)[O-])cc2)CC(=O)N(C2CCCCC2)[C@@H]1c1ccc(CO)cc1` is lower in composite z-score: 1.56 for the first, 0.388 for the second.

Compared with `CO[C@H]1O[C@H](CO)[C@@H](OC(=O)Nc2ccc(C#N)cc2)[C@@H]2OC(=O)[C@H](Cc3cccc(Br)c3)C/C=C/C[C@@H](Cc3cccc(Br)c3)C(=O)O[C@@H]12`, `COCCOC(=O)N1C(=O)[C@@]2(c3cc(C#CCC(C(=O)OC)C(=O)OC)ccc31)[C@H](c1ccc(O)cc1)N1[C@H](c3ccccc3)[C@H](c3ccccc3)OC(=O)[C@H]1[C@@H]2C(=O)NC[C@H](O)c1ccccc1` is lower in composite z-score: 0.717 for the first, 0.542 for the second.

Going from `COCCOC(=O)N1C(=O)[C@@]2(c3cc(C#CC4(O)CCCCCC4)ccc31)[C@H](C(=O)N1CCN(c3ncccn3)CC1)[C@H]1C(=O)O[C@H](c3ccccc3)[C@H](c3ccccc3)N1[C@@H]2c1ccccc1OCCO` to `COCCOC(=O)N1C(=O)[C@@]2(c3cc(C#Cc4ccc(OC)cc4)ccc31)[C@H](c1ccc(OCCO)cc1)N1[C@H](c3ccccc3)[C@H](c3ccccc3)OC(=O)[C@H]1[C@@H]2C(=O)Nc1nc2ccccc2s1`, the composite z-score falls from 1.27 to 0.181.

Going from `CCCC=C(CCC)[C@@H](NC(=O)CCc1ccccc1)c1ccc(C(F)(F)F)cc1` to `C=C(CCCC)C(=O)CC[C@@H](OC(=O)c1cccnc1)c1ccc(OCCO)cc1`, the composite z-score rises from 1.08 to 1.25.

Compared with `CCCCNC(=O)c1ccc(C#C[Si](C(C)C)(C(C)C)C(C)C)c(OC(C)=O)c1`, `C=C(COC)C(=O)CC[C@H](OC(=O)c1cccnc1)c1ccc(CO)o1` is higher in composite z-score: 0.28 for the first, 1.44 for the second.

Going from `C=C(/C(=C/C[C@H](OC(=O)c1ccncc1)c1ccccc1OCCO)c1cnc2ccccc2c1)C(C)C` to `C=C(/C(=C/C[C@@H](OC(=O)c1ccncc1)c1cccc(OCCO)c1)c1cnc2ccccc2c1)C(C)C`, the composite z-score falls from 1.06 to 0.198.

Compared with `COc1ccc(C(O)C2C=CC3C(=O)N(c4ccccc4)C(=O)C3N2Nc2ccc(C(C)C)cc2)c2ccccc12` (stereo not drawn), `O=C1C2C=CC(C(O)c3cc(C(F)(F)F)cc(C(F)(F)F)c3)N(Nc3ccccc3F)C2C(=O)N1c1ccccc1` (stereo not drawn) is lower in composite z-score: 1.6 for the first, 0.99 for the second.

Source: PubChem BioAssay
